The campaign covered roughly 91,000 compounds. About 40 (0.04%) were called active. Rule as the data show it: active = activation above about 37%; inactive = the rest. A selection follows.
Biological target: Bifunctional epoxide hydrolase 2 (Homo sapiens) (UniProt P34913)
Experiment: sEH enzyme activity enhancers – biochemical, human sEH, primary screen (AID 717)
Conditions: purified human sEH enzymatic activity, activator screen; at 2 µM; stronger effect = higher value

Bifunctional epoxide hydrolase 2 (Homo sapiens), sequence (P34913 whole entry, looked up): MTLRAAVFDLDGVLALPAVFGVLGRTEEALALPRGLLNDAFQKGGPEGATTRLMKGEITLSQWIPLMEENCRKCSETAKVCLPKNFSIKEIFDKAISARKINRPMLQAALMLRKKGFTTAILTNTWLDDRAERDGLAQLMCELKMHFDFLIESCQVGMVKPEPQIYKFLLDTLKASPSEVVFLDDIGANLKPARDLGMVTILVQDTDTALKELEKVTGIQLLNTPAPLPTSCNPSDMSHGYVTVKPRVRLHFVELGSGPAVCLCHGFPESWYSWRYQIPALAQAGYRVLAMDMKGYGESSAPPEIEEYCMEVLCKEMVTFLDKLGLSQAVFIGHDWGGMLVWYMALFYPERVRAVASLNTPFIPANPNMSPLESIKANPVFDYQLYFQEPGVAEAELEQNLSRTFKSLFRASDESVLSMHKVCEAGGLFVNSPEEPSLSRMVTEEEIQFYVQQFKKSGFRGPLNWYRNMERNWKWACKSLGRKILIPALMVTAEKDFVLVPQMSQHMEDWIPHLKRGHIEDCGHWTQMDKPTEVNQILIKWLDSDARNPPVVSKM

Compound | activation
C=CCNC(=O)c1sc(SC)cc1-c1ccc(Cl)cc1 | 14.9% (inactive)
O=C(O)/C=C/C(=O)Nc1ccc(F)cc1F | 6.8% (inactive)
C/C(=N\NS(=O)(=O)c1cccc([N+](=O)[O-])c1)c1cc2ccccc2o1 | -6% (inactive)
COc1cccc(/C=N/NC(=O)c2cccc([N+](=O)[O-])c2)c1OS(=O)(=O)c1ccc(C)cc1 | -13.5% (inactive)
CCC(=O)OCc1c(C(F)(F)F)nn(C)c1Oc1cccc(C(F)(F)F)c1 | -5.9% (inactive)
Cc1nn(CC(=O)Nc2nc3ccccc3s2)c(C)c1[N+](=O)[O-] | 8% (inactive)
O=C(Cn1cncn1)N/N=C/c1c2ccccc2cc2ccccc12 | -1.1% (inactive)
CONC(=O)c1cc(OCC(F)(F)F)ccc1OCC(F)(F)F | -7.2% (inactive)
CC(=O)NS(=O)(=O)c1ccc(NC(=O)/C=C/c2ccccc2Cl)cc1 | -14.4% (inactive)
Cc1ccc(N2CCN(/N=C/c3cccs3)CC2)cc1 | 1.6% (inactive)
CC(C)(C)NC(=O)NC(=O)COC(=O)CCC1CCCCC1 | -0.5% (inactive)
Cc1cc2c(cc1C)N(C(=O)CN1C(=O)c3ccccc3C1=O)C(C)(C)c1ssc(=S)c1-2 | 18.1% (inactive)
O=C(NCc1cccnc1)c1cccnc1Sc1ccc(Cl)cc1 | 17.3% (inactive)
N/C(=N\OC(=O)CCc1ccccc1)c1ccc(Cl)cc1 | 10.5% (inactive)
CC1CCN(C(NC(=O)c2ccco2)C(=O)c2ccccc2)CC1 (stereo not given) | -0.4% (inactive)
CCCCCCCCOC1OC(CO)C(O)C(O)C1NC(C)=O (stereo not given) | -6.6% (inactive)
O=C(CSc1ccccc1)Nc1ccc(NC(=O)c2ccco2)cc1 | -17.6% (inactive)
CC(=O)c1cnn(-c2cc(Oc3ccc(F)cc3)ncn2)c1C | 7.1% (inactive)
O=C(NCCCCCCCCCNC(=O)C(F)(F)F)C(F)(F)F | -6.7% (inactive)
O=C(Nc1ccn(Cc2ccccc2F)n1)c1ccc(COc2ccc(Cl)cc2Cl)o1 | -1.7% (inactive)
